Shown are actives, neighbours in structure and some others; about 3.5% of the full set was active somewhere.
TROY signal inh = TROY signaling inhibition. inhibition, % at 10 µM. Q293 LMP1-TROYcd NF-kB luciferase reporter, 4 h. AID 1347056. hit rate 0.98% among 360,000;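 active = compounds whose plate-normalised and pattern-corrected inhibition of the luciferase reporter signal at the single screening dose is 50% or more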
HSP90 inh = HSP90 refolding inhibition in rabbit reticulocyte lysate; luciferase refolding luminescence, 3 h; hit rate 0.91% among 290,000; inhibition, % at 5.6 µM;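 active = inhibition above the screen-wide mean plus 3 SD, computed separately per campaign, cut at about 16% in these data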;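 also: 0% = DMSO wells and 100% = 60 µM geldanamycin wells; inhibitors lower the luminescence because luciferase stays unfolded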
Platelet DG rel = modulates dense granule release in human platelets; hit rate 0.22% among 300,000; inhibition, %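 (compounds screened at 7.5 µM in platelet-rich plasma)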; human platelet-rich plasma, SFLLRN dense granule ATP release, luminescence;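 active = mean replicate score, as percent of positive control, at or above 50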
PPC-1+TRAIL kill = PPC-1 cancer cell killing with TRAIL present | hit rate 0.41% among 220,000 | PPC-1 cells + TRAIL, ATPLite viability luminescence | cell killing (% activity), % at 4 µM or 5 µM | AID 1443;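 active = cell killing above 50% in the first pass at 4 µM, then a duplicate retest at 5 µM averaging 50% or more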;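 also: plate controls were cells with TRAIL plus DMSO for no effect and medium-only wells lacking cells for full effect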
C8 TRAIL sens = caspase-8 TRAIL sensitization; NB7+C8 cells + TRAIL, ATPlite viability luminescence; inhibition (viability loss, TRAIL sensitization), % at 10 µM; hit rate 1% among 360,000; AID 624354;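 active = compounds causing at least 50% loss of cell viability in the single-dose screen, relative to plate controls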
TWEAK Fn14 block = TWEAK-Fn14 signaling inhibition. TWEAK-stimulated Fn14 reporter cells, luciferase luminescence, 8 h. hit rate 2% among 360,000. inhibition, % at 10 µM. AID 1159606; in the data active = inhibition above about 50%
* marks the source's active call; other numbers are inactive results; · = no result given.

SMILES	TROY signal inh	HSP90 inh	Platelet DG rel	PPC-1+TRAIL kill	C8 TRAIL sens	TWEAK Fn14 block
Cc1cc(NCC(=O)Nc2ccc(C)c(S(=O)(=O)N3CCOCC3)c2)ccc1Br	-9.8	·	·	·	6.8	3.8
CCOC(=O)c1csc(Nc2nc3ccc(F)cc3s2)n1	-22.9	0.8	3.4	7.1	16.8	105.4*
C=Cc1ccc(CC2(C)C(=O)Nc3ccc(-c4cccnc4)cc32)cc1 (centres undefined)	47.8	·	·	·	19.8	81.0*
Cc1cc(N2CCN(C)CC2)ccc1NC(=O)c1ccc(-c2ccc(Cl)cc2)o1	79.7*	·	6.4	·	32.8	94.2*
O=S(=O)(Nc1ccc(F)cc1Cl)c1ccc(-c2cnc(C3CC3)o2)cc1	52.2*	-0.6	-5.5	·	17.9	21.7
CCN(CC)c1ccc(/C=N/NC(=O)OC)c(O)c1	-1.3	-1.1	·	18.5	9.9	-18.8
Cn1c(=O)n(CCc2ccccc2)c(=O)c2c1nc1n2CCCN1CCc1ccccc1	36.7	-0.9	-4.7	7.9	44.7*	46.9
COc1cccc(NC(=O)Nc2cccnc2)c1	-19.4	4.2	0.3	16.5	2.2	7.1
O=C(N/N=C/c1ccncc1)c1ccccn1	-15.4	2.3	12.6	·	0.4	-12.9
Cc1ccc2c(c1)c(CC(=O)Nc1ccc(F)cc1)c(C(=O)O)n2C	14.3	-1.5	-1.1	4.5	-33.9	106.2*
N#Cc1c(-c2cccs2)nc(SCc2ccc(Cl)cc2)[nH]c1=O	74.0*	0.2	-0.6	29.3	3.8	13.9
COC(=O)CCn1c(C)cc(C(=O)COc2ccccc2C(N)=O)c1C	23.4	-3.4	-14.6	16.4	47.8	52.8*
O=c1[nH]c(-c2ccccn2)cc2ccccc12	36.0	-0.7	-3.2	22.2	8.5	78.9*
COc1ccc(N=c2oc3ccc(OC)cc3cc2-c2nc3ccccc3[nH]2)cc1	11.9	1.1	2.4	26.1	43.3	49.4
COc1ccc(-c2cc3cc4c(cc3cn2)OCO4)cc1	17.1	·	·	·	54.5*	53.6*
O=c1c2ccccc2nc(N/N=C/c2ccc(O)cc2)n1O	-18.2	-0.1	24.5	1.8	61.8*	-7.1
Cc1[nH]n(-c2ccccc2)c(=O)c1/C=N\NC(=O)C1COc2ccccc2O1 (centres undefined)	-33.9	3.9	-11.5	72.5*	84.9*	11.2
CN(C/C=C/c1ccccc1[N+](=O)[O-])Cc1ccccc1	-3.9	0.8	4.6	·	-9.4	11.2
CC(C)(C)C(=O)Nc1ccc(Sc2ccc([N+](=O)[O-])cc2)cc1	49.1	0.4	-6.6	13.8	15.4	51.0*
O=C(NC1CCCCCC1)c1cc2ccccc2oc1=O	5.4	10.2	1.8	·	12.4	53.9*
Cc1c(C2(O)CCCCC2)[nH]c2cc(C(F)(F)F)ccc12	-11.2	·	·	·	11.7	24.7
COc1cccc(NC(=O)c2cccc(C(=O)Nc3cccc(OC)c3)c2)c1	-8.7	-0.6	-1.9	·	7.3	-23.6
COc1cc(-n2nc(C)c3c2OC(N)=C(C#N)C3c2ccccc2)c(Cl)c(Br)c1O (centres undefined)	44.9	17.2*	11.3	8.5	-8.9	17.9
Cn1nc(C(F)(F)F)c2cc(C(=O)Nc3ccc(F)c(Cl)c3)sc21	60.9*	4.0	-4.2	18.0	-4.5	0.7
CCOC(=O)N1CCN(Cc2nc3c(c(=O)n(C)c(=O)n3C)n2Cc2cccc3ccccc23)CC1	25.0	·	73.2*	-15.9	-1.9	-5.3
SMILES	TROY signal inh	HSP90 inh	Platelet DG rel	PPC-1+TRAIL kill	C8 TRAIL sens	TWEAK Fn14 block
Cn1c(/C=C/c2cccc([N+](=O)[O-])c2)c([N+](=O)[O-])c(=O)n(C)c1=O	22.4	5.8	9.4	·	10.7	57.0*
N#CCSc1nnc(-c2sc3ccccc3c2Cl)o1	6.7	1.1	-4.8	43.1	21.7	34.3
O=C(NNC(=O)c1ccccc1-n1cccc1)c1ccc(Cl)c(Cl)c1	4.0	-2.2	1.6	-0.3	6.0	6.8
Cc1cc(C)n(/N=C/c2cc([N+](=O)[O-])ccc2O)c(=O)c1	59.9*	-1.2	14.5	3.7	-9.2	-24.7
COC(=O)c1sccc1NC(=O)CSc1ccccc1NS(=O)(=O)c1ccc(Br)cc1	52.2*	-0.2	-1.1	6.5	5.6	53.5*
CCOc1ccc2oc(C(=O)O)c(C)c2c1	-40.2	1.2	2.2	-2.7	-11.3	-14.8
Cc1cc(Br)cn2c(Cc3ccsc3)c(-c3ccco3)nc12	-4.6	·	·	·	-10.5	51.3*
O=C(Nc1ccccc1)C1=C[C@H](c2ccccc2)C[C@H](OCc2ccc(CO)cc2)O1	-41.3	3.9	1.2	16.7	4.0	-24.0
CCNC(=S)NNC(=O)c1cc(-c2cccc(OCC)c2)nc2ccccc12	-24.3	0.1	-3.3	16.3	7.9	-38.0
CC1(C)N=C(N)N=C(N)N1c1cccc(C(=O)O)c1	-35.2	6.2	-3.7	1.1	3.0	4.2
O=C(CCC(C(=O)c1ccccc1)c1ccccc1)c1ccccc1 (centres undefined)	-35.6	·	·	·	22.2	7.3
O=C1CCC2S/C(=C/Nc3ccc(C(F)(F)F)cc3)C(=O)N12 (centres undefined)	-37.0	9.3	-6.9	30.2	-2.6	86.0*
Cc1ccc(S(=O)(=O)N2CCC(C(=O)NCCN3CCOCC3)CC2)cc1	-3.4	·	·	·	-17.7	-6.5
CCCc1c(C(=O)N/N=C/c2ccc(OCc3ccccc3)c(OC)c2)nnn1-c1nonc1N	-8.0	4.7	-14.6	·	31.9	-25.9
CCCCN1C(=O)C(CC(=O)NC(c2ccccc2)c2ccccc2)CC(C(=O)N(C(C)C)C(C)C)=C1C (centres undefined)	-9.5	·	·	·	1.2	13.8
O=C(Nc1cccc(-c2ccc(N3CCOCC3)nn2)c1)c1ccccc1Cl	-60.5	·	23.6	·	60.7*	-26.2
COc1ccc(C)cc1NC(=O)CCNS(=O)(=O)c1cccc(C(F)(F)F)c1	-1.7	-7.1	-0.8	·	9.4	4.0
Cc1cc(C(=O)COC(=O)c2n[nH]c(=O)c3ccccc23)c(C)n1C	-9.2	·	·	·	16.7	26.6
COc1ccc(CN2CCOCC2)cc1Br	11.4	-0.6	14.1	14.7	9.4	-7.7
COCCn1c(SCC(=O)N2CCC(C)CC2)nc2ccccc2c1=O	-6.6	4.8	-0.3	-3.4	-1.2	-5.7
COc1cc(O)cc(O)c1C(=O)/C=C/c1ccccc1	4.5	-1.1	1.4	21.4	14.1	78.2*
Cc1ccc(NC(=O)CSC2=NN3CCCC(=O)N=C3S2)cc1Cl	17.3	-1.3	5.3	·	9.0	3.5
C[C@@H]1CN([C@H](C)CO)C(=O)CCCn2cc(nn2)CO[C@H]1CN(C)C(=O)Nc1ccc(-c2cccs2)cc1	-25.8	·	·	·	-4.7	-24.8
Cc1ccn2cc(-c3ccc(O)c(O)c3)nc2c1	-16.2	15.2	-1.8	·	76.4*	79.7*
c1ccc(C2=NNC(=NCc3ccc4c(c3)OCO4)SC2)cc1	-36.1	1.1	-12.8	12.6	-4.7	-8.9
CCc1ccc(/C=C2\SC(=S)N(CCCC(=O)N(CCO)c3ccccc3)C2=O)cc1	35.0	·	·	·	91.9*	36.3
